# Measured values reported in PubChem BioAssay AID1159580 (chemical genetic matrix, 2015).
# “And” between values parts separate entries of the source, which are not always exact repeats. Equal values may be shown once. In all, about 5,500 compounds went through this assay and about 2,000 (36%) were called active. Another 18% or so got no clear call; they are omitted. Cut-off read from the data, not from the text of the source: active = normalized growth mostly below about 0.91 (no sharp cut-off); inconclusive = no clear call, values can overlap the other calls; inactive = mostly above about 0.92. The list shows a part of the results.
# Experiment: chemical genetic growth profiling, strain panel (AID 1159580);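 note: tested at 20 µM; growth read once vehicle control cultures reached saturation at 30 °C; 1 = growth at the plate median or of vehicle wells; lower values mean less growth of the strain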
# Conditions: S. cerevisiae deletion strains, growth OD
structure (smiles),measurement,setting,value
CC(C(=O)O)c1ccc(-c2ccccc2)c(F)c1 (stereo unspecified),normalized growth,"locus YAL013W, strain DEP1, stronger effect = lower value",0.952 (inactive)
same,normalized growth,"locus YAL021C, strain ccr4, stronger effect = lower value",0.978 (inactive)
same,normalized growth,"locus YAL026C, strain drs2, stronger effect = lower value",0.949 (inactive)
same,normalized growth,"locus YAL030W, strain snc1, stronger effect = lower value",0.99 (inactive)
same,normalized growth,"locus YBL061C, strain skt5, stronger effect = lower value",1 (inactive)
same,normalized growth,"locus YBR009C, strain hhf1, stronger effect = lower value",0.984 (inactive)
same,normalized growth,"locus YBR021W, strain FUR4, stronger effect = lower value",0.936 (inactive)
same,normalized growth,"locus YBR023C, strain chs3, stronger effect = lower value",1.02 (inactive)
same,normalized growth,"locus YBR171W, strain sec66, stronger effect = lower value",0.968 (inactive)
same,normalized growth,"locus YBR229C, strain ROT2, stronger effect = lower value",0.993 (inactive)
same,normalized growth,"locus YBR231C, strain swc5, stronger effect = lower value",0.974 (inactive)
same,normalized growth,"locus YBR279W, strain paf1, stronger effect = lower value",1.01 (inactive)
same,normalized growth,"locus YCL011C, strain gbp2, stronger effect = lower value",1 (inactive)
same,normalized growth,"locus YCL016C, strain dcc1, stronger effect = lower value",1.02 (inactive)
same,normalized growth,"locus YCL029C, strain bik1, stronger effect = lower value",0.944 (inactive)
same,normalized growth,"locus YCL061C, strain MRC1, stronger effect = lower value",0.99 (inactive)
same,normalized growth,"locus YCL069W, strain vba3, stronger effect = lower value",0.99 (inactive)
same,normalized growth,"locus YCR088W, strain abp1, stronger effect = lower value",0.978 (inactive)
same,normalized growth,"locus YDL005C, strain med2, stronger effect = lower value",0.965 (inactive)
same,normalized growth,"locus YDL035C, strain GPR1, stronger effect = lower value",0.958 (inactive)
same,normalized growth,"locus YDL040C, strain nat1, stronger effect = lower value",0.995 (inactive)
same,normalized growth,"locus YDL074C, strain BRE1, stronger effect = lower value",0.959 (inactive)
same,normalized growth,"locus YDL101C, strain DUN1, stronger effect = lower value",1.01 (inactive)
same,normalized growth,"locus YDL185W, strain tfp1, stronger effect = lower value",0.869 (active)
same,normalized growth,"locus YDL192W, strain arf1, stronger effect = lower value",0.974 (inactive)
same,normalized growth,"locus YDR001C, strain nth1, stronger effect = lower value",0.977 (inactive)
same,normalized growth,"locus YDR069C, strain doa4, stronger effect = lower value",1.02 (inactive)
same,normalized growth,"locus YDR101C, strain arx1, stronger effect = lower value",0.917 (active)
same,normalized growth,"locus YDR137W, strain rgp1, stronger effect = lower value",0.821 (active)
same,normalized growth,"locus YDR159W, strain sac3, stronger effect = lower value",0.913 (inactive)
same,normalized growth,"locus YDR162C, strain NBP2, stronger effect = lower value",0.936 (inactive)
same,normalized growth,"locus YDR195W, strain ref2",0.985 (inactive)
same,normalized growth,"locus YDR297W, strain sur2, stronger effect = lower value",0.992 (inactive)
same,normalized growth,"locus YDR318W, strain mcm21, stronger effect = lower value",0.979 (inactive)
same,normalized growth,"locus YDR334W, strain swr1, stronger effect = lower value",0.972 (inactive)
same,normalized growth,"locus YDR335W, strain msn5, stronger effect = lower value",1.01 (inactive)
same,normalized growth,"locus YDR388W, stronger effect = lower value",0.963 (inactive)
same,normalized growth,"locus YDR392W, strain spt3, stronger effect = lower value",0.748 (inactive)
same,normalized growth,"locus YDR502C, strain sam2, stronger effect = lower value",0.968 (inactive)
same,normalized growth,"locus YEL003W, strain gim4, stronger effect = lower value",0.967 (inactive)
same,normalized growth,"locus YEL037C, strain rad23, stronger effect = lower value",0.983 (inactive)
same,normalized growth,"locus YEL061C, strain CIN8 (second series), stronger effect = lower value",0.979 (inactive)
same,normalized growth,"locus YEL061C, strain CIN8, stronger effect = lower value",0.963 (inactive)
same,normalized growth,"locus YER015W, strain faa2, stronger effect = lower value",1 (inactive)
same,normalized growth,"locus YER016W, strain bim1, stronger effect = lower value",0.971 (inactive)
same,normalized growth,"locus YER110C, stronger effect = lower value",0.974 (inactive)
same,normalized growth,"locus YER111C, strain swi4, stronger effect = lower value",0.977 (inactive)
same,normalized growth,"locus YER155C, strain BEM2 (second series), stronger effect = lower value",0.979 (inactive)
same,normalized growth,"locus YER155C, strain BEM2, stronger effect = lower value",0.93 (inactive)
same,normalized growth,"locus YER167W, strain BCK2, stronger effect = lower value",0.974 (inactive)
same,normalized growth,"locus YFR010W, strain ubp6, stronger effect = lower value",0.997 (inactive)
same,normalized growth,"locus YGL078C, strain dbp3, stronger effect = lower value",0.913 (active)
same,normalized growth,"locus YGL086W, strain mad1, stronger effect = lower value",0.974 (inactive)
same,normalized growth,"locus YGL167C, strain pmr1, stronger effect = lower value",0.983 (inactive)
same,normalized growth,"locus YGL173C, strain kem1, stronger effect = lower value",0.968 (inactive)
same,normalized growth,"locus YGL227W, strain vid30, stronger effect = lower value",0.991 (inactive)
same,normalized growth,"locus YGL240W, strain doc1, stronger effect = lower value",0.953 (inactive)
same,normalized growth,"locus YGL248W, strain PDE1, stronger effect = lower value",1 (inactive)
same,normalized growth,"locus YGL253W, strain hxk2, stronger effect = lower value",0.98 (inactive)
same,normalized growth,"locus YGR135W, strain pre9, stronger effect = lower value",1.04 (inactive)
same,normalized growth,"locus YGR252W, strain gcn5, stronger effect = lower value",1.04 (inactive)
same,normalized growth,"locus YHR013C, strain ard1, stronger effect = lower value",1.05 (inactive)
same,normalized growth,"locus YHR027C, strain rpn1, stronger effect = lower value",0.994 (inactive)
same,normalized growth,"locus YHR030C, strain SLT2, stronger effect = lower value",0.944 (inactive) and 0.704 (active)
same,normalized growth,"locus YHR079C, strain IRE1 (second series), stronger effect = lower value",0.959 (inactive)
same,normalized growth,"locus YHR079C, strain IRE1, stronger effect = lower value",0.774 (active)
same,normalized growth,"locus YHR094C, strain hxt1, stronger effect = lower value",0.951 (inactive)
same,normalized growth,"locus YHR129C, strain ARP1, stronger effect = lower value",0.99 (inactive)
same,normalized growth,"locus YHR142W, strain chs7, stronger effect = lower value",1.01 (inactive)
same,normalized growth,"locus YHR200W, strain rpn10, stronger effect = lower value",0.978 (inactive)
same,normalized growth,"locus YIL066C, strain RNR3, stronger effect = lower value",0.981 (inactive)
same,normalized growth,"locus YIL073C, strain SPO22, stronger effect = lower value",1.01 (inactive)
same,normalized growth,"locus YIL125W, strain kgd1, stronger effect = lower value",0.868 (active)
same,normalized growth,"locus YIR030C, strain dcg1, stronger effect = lower value",0.963 (inactive)
same,normalized growth,"locus YJL092W, strain hpr5, stronger effect = lower value",0.99 (inactive)
same,normalized growth,"locus YJL095W, strain BCK1 (second series), stronger effect = lower value",0.988 (inactive)
same,normalized growth,"locus YJL095W, strain BCK1, stronger effect = lower value",1 (inactive) and 0.73 (active)
same,normalized growth,"locus YJL115W, strain asf1, stronger effect = lower value",0.982 (inactive)
same,normalized growth,"locus YJL129C, strain trk1, stronger effect = lower value",0.933 (inactive)
same,normalized growth,"locus YJL134W, strain LCB3, stronger effect = lower value",0.975 (inactive)
same,normalized growth,"locus YJL154C, strain vps35, stronger effect = lower value",0.984 (inactive)
same,normalized growth,"locus YJL164C, strain tpk1, stronger effect = lower value",0.992 (inactive)
same,normalized growth,"locus YJL166W, strain qcr8, stronger effect = lower value",1.01 (inactive)
same,normalized growth,"locus YJL168C, strain set2, stronger effect = lower value",0.959 (inactive)
same,normalized growth,"locus YJL187C, strain SWE1 (second series), stronger effect = lower value",0.989 (inactive)
same,normalized growth,"locus YJL187C, strain SWE1, stronger effect = lower value",0.985 (inactive)
